For 21 molecules, growth results are on record in PubChem BioAssay (NCI).

Test systems include DU-145 prostate; K-562 leukemia; MALME-3M melanoma; MDA-MB-231 breast; RXF 393 renal; SF-268 CNS; SF-295 CNS; SF-539 CNS; UACC-257 melanoma; M14 melanoma.
Assay in all cases: NCI-60 one-dose screen, 48 h (100 = growth as untreated, 0 = no growth, -100 = all killed)
Conditions in all cases: 10 µM unless noted

The panel holds about 83,000 compounds, 20% with a hit somewhere; the sample as a whole holds those more often.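 Compound tested at a single concentration for 48 hours in 96-well plates; a percent growth value below 10 was scored as active.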 Unmarked numbers belong to inactive results. Active and inactive are the calls of the source.

With `CC1=NN(c2nc(SCC(=O)Nc3nc4ccc(C)cc4s3)nc(-c3ccccc3)c2C#N)C(=O)C1`, the growth in the experiment on DU-145 prostate was 113%; in the experiment with K-562 leukemia, 94.7%; with MALME-3M melanoma it was 101%; in the experiment on MDA-MB-231 breast, 106%; with RXF 393 renal, 94.9%; with SF-268 CNS, 97.2%. Also, the growth is 103% in the experiment with SF-295 CNS, 90.3% in the experiment with SF-539 CNS, 113% in the experiment on UACC-257 melanoma and 109% in the experiment on M14 melanoma.

For the molecule `COc1ccc(C(=S)N2CCN(c3ccccc3Cl)CC2)cc1OC`, the growth in the experiment on DU-145 prostate is 111%; in the experiment on K-562 leukemia, 106%; in the experiment with MALME-3M melanoma, 90.8%; with MDA-MB-231 breast it was 102%; in the experiment with RXF 393 renal, 111%; with SF-268 CNS, 99.4%. Also, the growth in the experiment with SF-295 CNS is 91.7%; in the experiment with SF-539 CNS, 99.4%; with UACC-257 melanoma, 104%; in the experiment on M14 melanoma it was 92.8%.

With `Nc1nc(=S)c2ncn(C3OC(COP(=O)(O)O)C(O)C3O)c2[nH]1` (stereo not given), the growth with DU-145 prostate was 22.6%; in the experiment on K-562 leukemia, 13.7%; with MALME-3M melanoma, 39.7%; in the experiment on MDA-MB-231 breast, 38.7%; in the experiment on RXF 393 renal, 13.9%; with SF-268 CNS, 28.2%. In addition, the growth in the experiment with SF-295 CNS was 19.9%; in the experiment with SF-539 CNS, 26.2%; with UACC-257 melanoma, 36.7%; with M14 melanoma, 14.6%.

For the molecule `CN([O-])c1nc(N(C)[O-])nc(N2CCOCC2)n1.CN([O-])c1nc(N(C)[OH2+])nc(N2CCOCC2)n1.[Fe+3]`, the growth in the experiment on DU-145 prostate was 63.1% [100 µM]; with K-562 leukemia, 16.7% [100 µM]; with MALME-3M melanoma, 118% [100 µM]; with MDA-MB-231 breast, 110% [100 µM]; in the experiment with RXF 393 renal, 75.5% [100 µM]; in the experiment on SF-268 CNS, -14.2% [100 µM] (active). In addition, the growth with SF-295 CNS is 10.3% [100 µM]; in the experiment on SF-539 CNS, 108% [100 µM]; in the experiment on UACC-257 melanoma, 96.2% [100 µM]; in the experiment on M14 melanoma, 91.7% [100 µM].

With `Fc1cccc(CNc2c3ccccc3nc3ccccc23)c1F`, the growth in the experiment with DU-145 prostate is 76.7%; in the experiment on K-562 leukemia it was 43.4%; in the experiment on MALME-3M melanoma, 94.1%; in the experiment with MDA-MB-231 breast, 58.2%; in the experiment with RXF 393 renal, 59.5%; in the experiment on SF-268 CNS, 83.4%. In addition, the growth in the experiment with SF-295 CNS is 53.7%; in the experiment on SF-539 CNS it was 55.5%; in the experiment on UACC-257 melanoma, 92.9%; with M14 melanoma it was 70.6%.

In the case of `COc1cccc(/C=C/C(=O)c2cc3c(N)c(C(=O)Nc4ccccc4)sc3nc2C)c1`, the growth is 12% in the experiment on DU-145 prostate; 13.3% in the experiment on K-562 leukemia; 68.6% in the experiment on MALME-3M melanoma; 17.1% in the experiment with MDA-MB-231 breast; -74.6% (active) in the experiment on RXF 393 renal; 18.2% with SF-268 CNS. In addition, the growth in the experiment on SF-295 CNS was 44.8%; in the experiment on SF-539 CNS, -16% (active); with UACC-257 melanoma it was 71.8%; in the experiment with M14 melanoma, 29.9%.

As for `c1ccc(CNc2c3ccccc3nc3ccccc23)cc1`, the growth is 48.6% in the experiment on DU-145 prostate; 12.3% in the experiment with K-562 leukemia; 37.4% with MALME-3M melanoma; 57.9% with MDA-MB-231 breast; 41.9% in the experiment on RXF 393 renal; 62.6% in the experiment with SF-268 CNS. Besides, the growth is 37.6% with SF-295 CNS, 24% in the experiment on SF-539 CNS, 52.7% in the experiment on UACC-257 melanoma and 32.3% with M14 melanoma.

Take `CC(=O)c1cc(O)c2ccccc2c1O`: the growth with DU-145 prostate was 126%; with K-562 leukemia, 58%; in the experiment on MALME-3M melanoma, 95.9%; in the experiment on MDA-MB-231 breast it was 87.2%; with RXF 393 renal, 111%; in the experiment with SF-268 CNS it was 124%. For the same molecule, the growth is 108% in the experiment on SF-295 CNS, 97.5% in the experiment on SF-539 CNS, 96.5% in the experiment with UACC-257 melanoma and 105% in the experiment on M14 melanoma.

For the molecule `CC1=C(Nc2ccc(N3CCN(C)CC3)cc2)C(=O)c2cncnc2C1=O`, the growth is 81% in the experiment with DU-145 prostate; 9.68% (active) with K-562 leukemia; 131% in the experiment with MALME-3M melanoma; -10.1% (active) with MDA-MB-231 breast; 118% in the experiment with RXF 393 renal; 102% with SF-268 CNS. Further, the growth with SF-295 CNS was 103%; in the experiment on SF-539 CNS, 94.5%; in the experiment with UACC-257 melanoma it was 65.6%; in the experiment with M14 melanoma, 105%.

On to `NC(=O)c1c(NC(=O)c2ccccc2)sc2c1CCC(=O)C2`, for which the growth is 35% with DU-145 prostate; 5.24% (active) in the experiment with K-562 leukemia; 7.31% (active) in the experiment on MALME-3M melanoma; 0.799% (active) in the experiment on MDA-MB-231 breast; 18.7% with RXF 393 renal; 17.7% with SF-268 CNS. The growth in the experiment with SF-295 CNS was 33.4%; with SF-539 CNS, 16.1%; in the experiment on UACC-257 melanoma, 4.86% (active); in the experiment with M14 melanoma it was 20.9%.

`CCCCCC(=O)OCC(=O)O[C@@H]1C[C@]2(C(C)C)O[C@@]1(C)[C@@H]1CC[C@@H](C)[C@H]1[C@@H]2OC(=O)/C=C/c1ccccc1`: the growth was 73.4% in the experiment on DU-145 prostate; 42.3% in the experiment with K-562 leukemia; 49.8% with MALME-3M melanoma; 83.6% in the experiment on MDA-MB-231 breast; -2.83% (active) in the experiment on RXF 393 renal; 54.4% in the experiment on SF-268 CNS. Also, the growth in the experiment on SF-295 CNS is 90.2%; in the experiment on SF-539 CNS it was 92.3%; in the experiment on UACC-257 melanoma, 87.2%; in the experiment with M14 melanoma, 69.1%.

On to `O=c1oc2ccccc2cc1C1=NN=C(SCc2ccccc2)SC1`, for which the growth is 100% with DU-145 prostate; 91.4% in the experiment with K-562 leukemia; 99.3% in the experiment with MALME-3M melanoma; 101% with MDA-MB-231 breast; 109% in the experiment with RXF 393 renal; 97.1% in the experiment on SF-268 CNS. Further, the growth in the experiment on SF-295 CNS was 98.9%; in the experiment with SF-539 CNS, 96.5%; in the experiment with UACC-257 melanoma, 110%; in the experiment on M14 melanoma, 95.7%.

As to `N#Cc1nn(-c2cc(=O)[nH]c3ccc(Cl)cc23)c(N)c1C#N`, the growth in the experiment with DU-145 prostate was 118%; in the experiment on K-562 leukemia it was -43.9% (active); in the experiment with MALME-3M melanoma, 91.9%; in the experiment on MDA-MB-231 breast, 108%; with RXF 393 renal it was 107%; with SF-268 CNS, 113%. Moreover, the growth with SF-295 CNS was 97.6%; with SF-539 CNS it was 96%; in the experiment with UACC-257 melanoma, 87%; in the experiment with M14 melanoma, 93.7%.

In the case of `O=C1c2cccc3cccc(c23)C(=O)N1N1C(=O)c2cccc3c(N4CCOCC4)ccc(c23)C1=O`, the growth in the experiment on DU-145 prostate is 110%; in the experiment on K-562 leukemia it was 102%; with MALME-3M melanoma, 78.8%; with MDA-MB-231 breast it was 76.3%; in the experiment with RXF 393 renal, 93.4%; in the experiment on SF-268 CNS it was 96.2%. The growth with SF-295 CNS was 90.7%; in the experiment with SF-539 CNS it was 101%; with UACC-257 melanoma, 96.7%; in the experiment with M14 melanoma, 90%.

`COc1ccc(-c2nnc3n(C)c(=O)c4ccccc4n23)cc1N`: the growth with DU-145 prostate is 33.3%; with K-562 leukemia it was 12.1%; in the experiment on MALME-3M melanoma it was 51.9%; in the experiment with MDA-MB-231 breast, 41%; in the experiment with RXF 393 renal, -10.5% (active); in the experiment on SF-268 CNS it was 55.8%. Further, the growth with SF-295 CNS is 10.7%; with SF-539 CNS it was -5.87% (active); in the experiment with UACC-257 melanoma it was 49.8%; with M14 melanoma it was 13.6%.

As to `CCOC(=O)C1=NN(c2ccccc2)C(=O)/C1=C\N1C(=O)CC(=O)NC1=S`, the growth in the experiment on DU-145 prostate is 110%; in the experiment with K-562 leukemia, 98.2%; in the experiment on MALME-3M melanoma, 97.6%; in the experiment with MDA-MB-231 breast it was 91.8%; in the experiment on RXF 393 renal, 117%; in the experiment on SF-268 CNS, 93.9%. Further, the growth with SF-295 CNS was 103%; with SF-539 CNS it was 100%; with UACC-257 melanoma, 105%; in the experiment with M14 melanoma, 93.7%.

As to `Cc1cccc(N2CCN(CC(O)COc3ccc(Cl)cc3)CC2)c1` (stereo not given), the growth in the experiment on DU-145 prostate is 115%; with K-562 leukemia it was 82.9%; with MALME-3M melanoma, 146%; in the experiment with MDA-MB-231 breast, 94.5%; in the experiment on RXF 393 renal, 107%; with SF-268 CNS, 105%. Also, the growth in the experiment with SF-295 CNS is 82.3%; in the experiment on SF-539 CNS, 101%; in the experiment on UACC-257 melanoma, 108%; in the experiment with M14 melanoma, 95.9%.

Regarding `O=C1NC(=O)c2c1c1c3ccccc3ccc1c1[nH]c3ccc(Br)cc3c21`, the growth is 22.5% in the experiment with DU-145 prostate; 13.3% with K-562 leukemia; -10.7% (active) with MALME-3M melanoma; 27.5% in the experiment with MDA-MB-231 breast; 11.6% with RXF 393 renal; 14% in the experiment with SF-268 CNS. In addition, the growth was 24.3% in the experiment on SF-295 CNS, 23.1% in the experiment with SF-539 CNS, 51.9% in the experiment on UACC-257 melanoma and 15.5% in the experiment with M14 melanoma.

Turning to `O=[N+]([O-])c1ccc(N/N=C(/C(=N/Nc2ccc([N+](=O)[O-])cc2)c2ccccc2)c2ccccc2)cc1`, the growth was 9.75% (active) in the experiment with DU-145 prostate; 84.4% in the experiment with K-562 leukemia; 100% in the experiment with MALME-3M melanoma; 81.9% in the experiment on MDA-MB-231 breast; 62.8% in the experiment with RXF 393 renal; 104% with SF-268 CNS. The growth was 69.3% with SF-295 CNS, 94.2% in the experiment on SF-539 CNS, 98.9% in the experiment on UACC-257 melanoma and 80.2% in the experiment with M14 melanoma.

Take `O=C(CSc1nc2sc3c(c2c(=O)n1-c1ccccc1)CCCCC3)N/N=C/c1ccc(F)cc1`: the growth was -0.517% (active) in the experiment with DU-145 prostate; 64.2% with K-562 leukemia; 11.3% with MALME-3M melanoma; -26.1% (active) in the experiment on MDA-MB-231 breast; 5.3% (active) in the experiment on RXF 393 renal; 7.96% (active) with SF-268 CNS. The growth in the experiment with SF-295 CNS was 16.9%; in the experiment on SF-539 CNS, -39.9% (active); in the experiment with UACC-257 melanoma, 74.6%; with M14 melanoma it was 51.6%.

Take `CCN1C(=O)N(CC)C2C1NN=c1s/c(=C\c3ccc(Cl)cc3Cl)c(=O)n12` (stereo not given): the growth in the experiment on DU-145 prostate is 6% (active); in the experiment on K-562 leukemia it was -83.7% (active); in the experiment with MALME-3M melanoma, 50.4%; in the experiment with MDA-MB-231 breast, 12.4%; with RXF 393 renal, 61.1%; in the experiment with SF-268 CNS it was 42.3%. Also, the growth with SF-295 CNS is 12.8%; in the experiment on SF-539 CNS it was -12.6% (active); with UACC-257 melanoma, 68.6%; in the experiment with M14 melanoma, 13.8%.
